From PubChem
An excerpt weighted towards active compounds, which were near 3.3% of everything screened.
AmpC no deterg = blocks E. coli AmpC beta-lactamase in detergent-free assay | P00811 | AmpC nitrocefin hydrolysis, absorbance 480 nm, 0.0001% Triton | Potency, µM (top dose mostly 57.1 µM), usual class: inhibitors | 330,000 compounds, 0.52% hits | AID 485341; further: nearly all actives have a fitted effect of over 20% in size
Target sequence (P00811 whole entry, looked up): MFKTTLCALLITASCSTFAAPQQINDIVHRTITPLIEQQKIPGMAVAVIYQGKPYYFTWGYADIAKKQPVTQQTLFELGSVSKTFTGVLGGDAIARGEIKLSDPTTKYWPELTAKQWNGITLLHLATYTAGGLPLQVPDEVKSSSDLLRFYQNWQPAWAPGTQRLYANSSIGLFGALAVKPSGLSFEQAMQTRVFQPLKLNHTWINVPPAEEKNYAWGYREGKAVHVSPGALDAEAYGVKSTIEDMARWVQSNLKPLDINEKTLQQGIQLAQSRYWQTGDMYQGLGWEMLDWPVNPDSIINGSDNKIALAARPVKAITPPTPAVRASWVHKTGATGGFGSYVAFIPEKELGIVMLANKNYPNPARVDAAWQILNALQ
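AmpC (5.3 nM in the dispensed reagent) in 20 mM phosphate pH 7.0 with 0.01% (detergent screen) or 0.0001% Triton X-100 was preincubated with compounds for 15 min at room temperature. Nitrocefin was then added from an 800 uM solution, and hydrolysis was followed at 480 nm.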
AmpC inh detg = blocks E. coli AmpC beta-lactamase in detergent assay. AmpC hydrolysis of nitrocefin, absorbance 480 nm, 0.01% Triton. Potency, µM (top dose mostly 114 µM), actives largely listed as inhibitors. 370,000 compounds, 0.041% hits. AID 485294; further: nearly all actives have a fitted effect of over 25% in size
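20 mM phosphate pH 7.0 + 0.01% (detergent screen) or 0.0001% Triton X-100; 5.3 nM AmpC reagent; cpd preinc 15 min RT; nitrocefin (800 uM stock) to start; A480 q20 s × 4 min; Activity was normalised to no-enzyme and no-compound control wells.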
Sm TGR block = S. mansoni TGR enzyme inhibition. purified TGR, DTNB reduction, TNB absorbance 405 nm. Q962Y6. AID 485364. Potency, µM (top dose mostly 114 µM), hits mostly inhibitors. 360,000 compounds, 3% hits; further: nearly all actives have a fitted effect of over 60% in size
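TGR 20 nM + NADPH 100 uM (dispensed conc.), cpd preinc 15 min RT; start with NADPH (500 uM addition) then DTNB (15 mM addition). Kinetic TNB absorbance, 405 nm filter. Four-parameter Hill fit across titration.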
Of the large screens only hits and unclear results are named; the others gave an inactive call. The call rests on the fitted dose curve; in most records, active means well fitted curve in the direction sought with a large enough effect; inconclusive means small, poorly fitted or top-dose-only effect, or another doubt; inactive means no such curve, though single readings can be large; an effect the other way counts as inactive or inconclusive.

COc1ccc(CNC(=O)CCc2c(C)nn(-c3ccc(N4CCCCC4)nn3)c2C)c(OC)c1	none (no result: AmpC no deterg)
CCc1ccc(NC(=O)C(=O)NCCc2sc(-c3ccc(C)cc3)nc2C)cc1	none (no result: AmpC no deterg)
O=C1CC(N2CCSCC2)C(=O)N1c1ccc(F)cc1 (configuration not stated)	Sm TGR block inconclusive
COc1ccc(-c2noc(N3CCC(C(=O)N4CCN(c5cccc(OC)c5)CC4)CC3)n2)cc1	none (no result: AmpC no deterg)
Cc1ccccc1N=Cc1cccc(O)c1O	AmpC inh detg inconclusive, Sm TGR block 5.01µM
CCOC(=O)COc1nc(-c2ccco2)cc(-c2ccco2)c1C#N	Sm TGR block 32µM
CCC(C)(C)n1nnnc1C(c1ccccc1)N1CCc2ccccc2C1 (configuration not stated)	Sm TGR block inconclusive
Cc1ccc(NC(=O)/C=C\C(=O)O)c([N+](=O)[O-])c1	Sm TGR block inconclusive
O=C(Cc1ccccc1)NCCc1csc2nc(-c3ccc(Cl)cc3)nn12	none (no result: AmpC no deterg)
COc1cc(OC)c(NC(=O)/C=C/C(=O)O)cc1Cl	Sm TGR block 50µM
COC(=O)c1ccccc1-c1ccc(C(c2c(C)[nH][nH]c2=O)c2c(C)[nH][nH]c2=O)o1	none
Cc1ccc2c(c1)c1ncnc(N3CCOCC3)c1n2C	AmpC inh detg inconclusive
O=C(NCC(c1ccco1)N1CCc2ccccc2C1)c1ccc(Cl)c([N+](=O)[O-])c1 (configuration not stated)	none
O=C(CSc1nnc(-c2ccco2)o1)c1ccc(F)c(F)c1	none
O=C(O)c1cc(-c2ccc(/C=C3/SC(=S)N(Cc4ccccc4)C3=O)o2)ccc1Cl	Sm TGR block 25µM
O=C1NCCN1c1ncc([N+](=O)[O-])s1	none
COc1ccc(CN2C(=O)/C(=C/c3ccc(-c4ccc(Cl)c(C(=O)O)c4)o3)SC2=S)cc1	Sm TGR block inconclusive
Cc1ccccc1-c1nc2scc(CCNC(=O)c3ccco3)n2n1	none (no result: AmpC no deterg)
O=C(CSc1nnc(Cc2cccs2)n1Cc1ccco1)Nc1cccc(Cl)c1	Sm TGR block inconclusive
CC[C@@H](CO)NC(=O)[C@@H]1C=C2c3cccc4c3c(cn4C)C[C@H]2N(C)C1	Sm TGR block 8.9µM
COC(=O)c1sc(N2C(=O)C(=O)/C(=C(/O)c3ccc(C)cc3)C2c2ccco2)nc1C (configuration not stated)	Sm TGR block 7.08µM
COC(=O)c1c(C)sc(-c2c(-c3cccc(OC)c3)[nH]c3c2c(=O)[nH]c(=O)n3C)c1O	none (no result: AmpC no deterg)
Cc1sc2ncn(CC(=O)N(C)c3cccc(C(F)(F)F)c3)c(=O)c2c1S(=O)(=O)N1CCN(c2ncccn2)CC1	none (no result: AmpC no deterg)
O/N=C/c1ccccc1Oc1ccc(Cl)cc1	none
CN(C)CCN(C(=O)CCS(=O)(=O)c1ccccc1)c1nc2c(F)cccc2s1	Sm TGR block inconclusive
S=C(NCc1ccco1)Nc1ccccc1Cl	Sm TGR block 7.94µM
Cc1ccc(S(=O)(=O)c2nc(S(=O)(=O)c3ccccc3)sc2NCCCOC(C)C)cc1	none (no result: AmpC no deterg)
Cn1c(=O)oc2cc(S(=O)(=O)Nc3ccccc3)ccc21	none
FC(F)(F)c1nc(=S)c2ccccc2[nH]1	Sm TGR block 2µM
N#CC(Br)Br	Sm TGR block 50.1µM
CCC(=O)Nc1cc(NC(=O)CSc2ncc(-c3ccc(F)cc3)n2Cc2ccco2)ccc1C	AmpC inh detg inconclusive, Sm TGR block 45µM
CCOC(=O)c1sc(=S)n(-c2ccccc2)c1NC(C)=O	Sm TGR block 45µM
CCCOc1ccc(N2C(=O)CC(N3CC=C(c4ccccc4)CC3)C2=O)cc1 (configuration not stated)	Sm TGR block 28µM
O=C1CC(Cc2ccccc2)C(=O)N1c1ncccn1 (configuration not stated)	Sm TGR block 50.1µM
COc1cc(OC)c(NS(=O)(=O)c2cc(-c3cnc(C)o3)ccc2OC)cc1Cl	none (no result: AmpC no deterg)
COc1ccccc1C(=O)Nc1cccc(OCc2cc(=O)n3c(C)csc3n2)c1	none (no result: AmpC no deterg)
S=c1[nH]nc(-c2cccnc2)n1C1CCCCC1	AmpC inh detg inconclusive
CCc1ccc(S(=O)(=O)N2CCN(c3ccc(Cl)c(Cl)c3)CC2)cc1	none (no result: AmpC no deterg)
Clc1nc(CN2CCCCC2)nc2sc3c(c12)CCC3	Sm TGR block 22.4µM
O=S(=O)(c1cccc(Cl)c1)c1nnn2c1nc(NCc1ccc3c(c1)OCO3)c1sccc12	none (no result: AmpC no deterg)
CC1CN(C(=O)N2CCC(C(=O)NCc3ccccc3F)CC2)c2cc(Cl)ccc2O1 (configuration not stated)	none (no result: AmpC no deterg)
COc1cccc(CNC(=O)CCc2c(C)nc3c4c(C)cc(C)nc4nn3c2C)c1	none (no result: AmpC no deterg)
CC(=O)c1ccc(NC(=O)Nc2sc(NS(=O)(=O)c3ccccc3)nc2C)cc1	Sm TGR block 35.5µM
COC(=O)c1ccccc1NC(=O)c1ccc(CN2CC(=O)N3CCCCC3C2=O)cc1 (configuration not stated)	none (no result: AmpC no deterg)
Cc1cccc(Sc2ccc([N+](=O)[O-])cc2[N+](=O)[O-])n1	none
CCOP(=O)(C1=C(O)C(=O)C(C(C)(C)C)=CC1=O)c1ccccc1 (configuration not stated)	Sm TGR block 1.4µM
O=C(O)CCc1ccc(-c2ccc(Br)cc2)n1Cc1ccco1	Sm TGR block 50µM
Cc1ccc(S(=O)(=O)Nc2ccc(-c3ccc(N4CCCCCC4)nn3)cc2)c(C)c1	none (no result: AmpC no deterg)
O=[N+]([O-])c1ccc(CN2CCN(c3nc4ccccc4s3)CC2)cc1	Sm TGR block inconclusive
O=C1COc2ccc(-c3cc(-c4ccc(F)cc4)c4c(n3)-c3ccccc3OC4)cc2N1	none (no result: AmpC no deterg)
O=C(CN1C(=O)COc2ccc(S(=O)(=O)N3CCCCCC3)cc21)NCCc1ccccc1	none (no result: AmpC no deterg)
Cc1ccc(S(=O)(=O)Nc2cc3c(cc2N2CCOCC2)n(C)c(=O)c(=O)n3C)cc1	none
Cc1ccc(/C=C/C(=O)Nc2sc3c(c2C#N)CCCC3)o1	Sm TGR block 45µM
O=C1/C(=C/c2cccnc2)SC(=S)N1N1CCOCC1	Sm TGR block 2.8µM
Cc1ccc(C(=O)CNc2ccc(C)c(Cl)c2)cc1	none
O=[N+]([O-])c1cc(-c2nc(-c3ccccn3)no2)ccc1NCc1ccccc1	none (no result: AmpC no deterg)
COc1cccc(N(CC(=O)N2CCC(C)CC2)S(=O)(=O)c2ccc(C)cc2)c1	none (no result: AmpC no deterg)
CC1=NOC(=O)/C1=C\c1ccc(-c2ccc(Cl)c(C(=O)O)c2)o1	none
Cc1cc(C)c(NC(=O)CSc2nnc(-c3ccncc3)n2Cc2ccco2)c(C)c1	Sm TGR block inconclusive
Cc1ccc(S(=O)(=O)CCC(=O)Nc2ccccc2C)cc1	Sm TGR block 39.8µM
O=c1c(-c2ccco2)[n+]([O-])c2ccccc2n1OCc1ccccc1F	Sm TGR block inconclusive
Cc1ccc(C(=O)OCc2nc3ccsc3c(=O)[nH]2)o1	AmpC inh detg inconclusive
O=C1/C(=C/c2ccncc2)SC(=S)N1N1CCOCC1	Sm TGR block 0.89µM
